Inconclusive results are not listed. Activity calls are given as the source filed them. Unless noted, calls follow the shape of the dose curve; as a rule, active = well fitted curve in the direction sought with a large enough effect in the repeat runs; inconclusive = weak or mixed curves; inactive = no such curve, though single readings can be large; an effect the other way counts as inactive or inconclusive.
Legend:
[1] = qHTS assay to identify aromatase inhibitors - cell viability counter screen (AID 743084);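 also: cells stimulated with testosterone during compound exposure; nearly all actives have a fitted effect of over 55% in size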
[2] = target: Aryl hydrocarbon receptor (Homo sapiens) (UniProt P35869); test: qHTS assay to identify small molecule that activate the aryl hydrocarbon receptor (AhR) signaling pathway (AID 743085);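 also: HG2L7.5c1 human HepG2 liver cells with stably integrated DRE-driven firefly reporter; series mostly up to about 70 µM; nearly all actives have a fitted effect of over 15% in size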
Sequence of Aryl hydrocarbon receptor (Homo sapiens) (P35869 whole entry, looked up): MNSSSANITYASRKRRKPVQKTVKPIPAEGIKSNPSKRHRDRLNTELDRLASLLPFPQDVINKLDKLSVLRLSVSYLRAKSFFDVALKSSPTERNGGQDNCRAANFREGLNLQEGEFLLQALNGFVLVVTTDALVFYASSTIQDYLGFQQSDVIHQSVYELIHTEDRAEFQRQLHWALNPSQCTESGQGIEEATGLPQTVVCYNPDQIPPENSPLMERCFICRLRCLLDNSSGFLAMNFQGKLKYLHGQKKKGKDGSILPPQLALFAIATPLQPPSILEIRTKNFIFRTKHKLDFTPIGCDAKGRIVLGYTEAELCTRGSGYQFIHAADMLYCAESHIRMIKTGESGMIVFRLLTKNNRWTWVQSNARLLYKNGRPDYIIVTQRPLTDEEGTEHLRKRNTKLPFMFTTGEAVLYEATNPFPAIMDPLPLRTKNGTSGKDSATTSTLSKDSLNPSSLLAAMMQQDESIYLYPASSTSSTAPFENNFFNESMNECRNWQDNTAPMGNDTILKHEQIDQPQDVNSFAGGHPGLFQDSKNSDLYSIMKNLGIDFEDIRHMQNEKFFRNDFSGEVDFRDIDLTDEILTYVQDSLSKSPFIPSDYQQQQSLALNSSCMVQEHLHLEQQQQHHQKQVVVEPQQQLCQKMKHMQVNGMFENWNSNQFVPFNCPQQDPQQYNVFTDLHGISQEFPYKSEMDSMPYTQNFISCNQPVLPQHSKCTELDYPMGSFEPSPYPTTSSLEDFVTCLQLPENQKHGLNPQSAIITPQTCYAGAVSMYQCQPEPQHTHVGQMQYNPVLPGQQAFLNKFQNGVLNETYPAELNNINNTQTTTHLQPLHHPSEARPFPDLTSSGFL
In short: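 Luminescence (ONE-Glo) from a dioxin-responsive-element luciferase reporter in HG2L7.5c1 HepG2 cells after 24 hr compound exposure at 37C; viability measured by CellTiter-Fluor fluorescence beforehand.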

[3] = qHTS assay to identify small molecule that activate the aryl hydrocarbon receptor (AhR) signaling pathway - cell viability counter screen (AID 743086);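 also: HepG2 liver cells carrying the AhR DRE luciferase reporter; series mostly up to about 70 µM; nearly all actives have a fitted effect of over 45% in size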
In short: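 HepG2-AhR-luc (HG2L7.5c1) cells, 4000/well, were preincubated 5 h at 37C, exposed to compound in qHTS format for 24 hr at 37C, then given CellTiter-Fluor for 30 min; viability was read as fluorescence in the reporter wells.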

[4] = target: Peroxisome proliferator-activated receptor gamma (Homo sapiens) (UniProt P37231); test: qHTS assay to identify small molecule agonists of the peroxisome proliferator-activated receptor gamma (PPARg) signaling pathway (AID 743094; active = well fitted activation curve with a large enough effect in the signal ratio in the repeat runs, not every such curve was filed as active; the % refers to the signal ratio)
Sequence of Peroxisome proliferator-activated receptor gamma (Homo sapiens) (P37231 whole entry, looked up): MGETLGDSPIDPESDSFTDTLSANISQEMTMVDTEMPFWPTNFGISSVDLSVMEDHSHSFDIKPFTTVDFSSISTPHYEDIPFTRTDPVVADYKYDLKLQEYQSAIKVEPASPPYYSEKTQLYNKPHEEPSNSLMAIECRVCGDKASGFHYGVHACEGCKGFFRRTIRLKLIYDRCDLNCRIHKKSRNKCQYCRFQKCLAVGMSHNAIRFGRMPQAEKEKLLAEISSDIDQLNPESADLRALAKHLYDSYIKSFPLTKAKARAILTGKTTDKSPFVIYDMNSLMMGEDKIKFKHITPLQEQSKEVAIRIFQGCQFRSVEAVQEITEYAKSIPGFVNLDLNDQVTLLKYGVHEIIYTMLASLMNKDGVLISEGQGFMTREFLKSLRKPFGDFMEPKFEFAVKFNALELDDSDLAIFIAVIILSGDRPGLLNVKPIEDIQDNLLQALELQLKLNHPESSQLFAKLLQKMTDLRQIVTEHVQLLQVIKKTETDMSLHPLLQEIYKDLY
In short: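 Reporter activation was scored by fluorescence of cleaved LiveBLAzer B/G substrate (1 h, room temperature) in PPARg-bla HEK293H cells previously treated 17 h at 37C with DMSO-dissolved compounds.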

[5] = target: Peroxisome proliferator-activated receptor gamma (Homo sapiens) (UniProt P37231); test: qHTS assay to identify small molecule antagonists of the peroxisome proliferator-activated receptor gamma (PPARg) signaling pathway (AID 743191; calls by dose curve; also: series mostly up to about 63 µM; nearly all actives have a fitted effect of over 30% in size)
In short: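 GeneBLAzer PPARg UAS-bla HEK293H cells carrying a UAS-driven beta-lactamase reporter were plated at 3000 cells/well, preincubated 5 h at 37C, then given compound for 17 h at 37C; LiveBLAzer B/G FRET substrate was read after 1 h at room temperature.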

[6] = qHTS assay to identify small molecule antagonists of the peroxisome proliferator-activated receptor gamma (PPARg) signaling pathway - cell viability counter screen (AID 743194); also: nearly all actives have a fitted effect of over 55% in size
In short: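 PPARg-UAS-bla HEK293H cells were plated, rested 5 h at 37 C, then treated with compounds plus rosiglitazone (50 nM final) for 17 h at 37 C; viability was then read by CellTiter-Glo luminescence after 30 min at room temperature.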

[7] = qHTS assay for small molecule agonists of the antioxidant response element (ARE) signaling pathway (AID 743202; active = well fitted activation curve with a large enough effect in the signal ratio in the repeat runs, not every such curve was filed as active; the % refers to the signal ratio)
In short: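 Following a 16 h, 37 C exposure of reporter HepG2 cells (ARE-driven beta-lactamase, 2,000 cells/well) to compounds, FRET substrate was applied for 2 h at room temperature and fluorescence intensity recorded.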

[8] = qHTS assay for small molecule agonists of the antioxidant response element (ARE) signaling pathway - cell viability counter screen (AID 743203; calls by dose curve; also: nearly all actives have a fitted effect of over 55% in size)
In short: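 Viability counter screen: stably transfected ARE-bla HepG2 line, 16 hrs compound exposure at 37C/5% CO2, ATP-based CellTiter-Glo luminescence measured in the reporter wells.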

[9] = qHTS assay for small molecule activators of the heat shock response signaling pathway - cell viability counter screen (AID 743209); also: nearly all actives have a fitted effect of over 50% in size
In short: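 Viability of HSE-bla HeLa cells is measured with CellTiter-Glo in the wells already used for the reporter read. Compound exposure lasts 5 h at 37 C, and luminescence is read after 30 min at room temperature.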

[10] = qHTS assay for small molecule activators of the heat shock response signaling pathway (AID 743210; active = well fitted activation curve with a large enough effect in the signal ratio in the repeat runs, with a control signal flat, not every such curve was filed as active; the % refers to the signal ratio; also: series mostly up to about 63 µM)
In short: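 Heat shock element–beta-lactamase HeLa reporter cells; qHTS with compounds for 5 h at 37 C; detection by FRET substrate fluorescence after 2.5 h at RT.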

[11] = qHTS assay to identify small molecule agonists of the peroxisome proliferator-activated receptor delta (PPARd) signaling pathway - cell viability counter screen (AID 743211); also: nearly all actives have a fitted effect of over 55% in size
In short: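 Viability was measured as CellTiter-Glo luminescence (30 min, room temperature) in the same wells as the beta-lactamase readout. GeneBLAzer PPARd UAS-bla HEK293H cells received compound after 5 h plating and were incubated 17 h at 37 C.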

[12] = target: Peroxisome proliferator-activated receptor delta (Homo sapiens) (UniProt Q03181); test: qHTS assay to identify small molecule agonists of the peroxisome proliferator-activated receptor delta (PPARd) signaling pathway (AID 743212; calls by dose curve)
Sequence of Peroxisome proliferator-activated receptor delta (Homo sapiens) (Q03181 whole entry, looked up): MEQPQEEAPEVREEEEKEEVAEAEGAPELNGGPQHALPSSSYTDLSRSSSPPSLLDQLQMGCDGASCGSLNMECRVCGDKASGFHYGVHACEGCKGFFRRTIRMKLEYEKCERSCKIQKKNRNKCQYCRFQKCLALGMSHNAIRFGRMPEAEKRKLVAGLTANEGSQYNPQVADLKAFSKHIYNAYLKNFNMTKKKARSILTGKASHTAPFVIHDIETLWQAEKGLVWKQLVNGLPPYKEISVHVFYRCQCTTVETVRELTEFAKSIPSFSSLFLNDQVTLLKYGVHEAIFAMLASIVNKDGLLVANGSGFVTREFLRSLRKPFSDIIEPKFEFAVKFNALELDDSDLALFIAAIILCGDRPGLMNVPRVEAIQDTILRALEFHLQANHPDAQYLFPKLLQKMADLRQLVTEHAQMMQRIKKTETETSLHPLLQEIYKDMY
In short: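 Beta-lactamase reporter read by fluorescence (LiveBLAzer B/G FRET, 2 h, room temperature). Test agents, in DMSO, incubated at 37 C with PPARd-bla HEK293H cells.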

[13] = qHTS assay to identify small molecule antagonists of the peroxisome proliferator-activated receptor delta (PPARd) signaling pathway - cell viability counter screen (AID 743213); also: nearly all actives have a fitted effect of over 50% in size
In short: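 PPARd-bla HEK293H cells were treated with compounds plus agonist L165041 (300 nM final) for 17 h at 37 C. Viability was then read in the same wells by CellTiter-Glo luminescence after 30 min at room temperature.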

[14] = target: Bile acid receptor (Homo sapiens) (UniProt Q96RI1); test: qHTS assay to identify small molecule antagonists of the farnesoid-X-receptor (FXR) signaling pathway (AID 743217; active = well fitted inhibition curve with a large enough effect in the signal ratio in the repeat runs, not every such curve was filed as active; the % refers to the signal ratio)
Sequence of Bile acid receptor (Homo sapiens) (Q96RI1 whole entry, looked up): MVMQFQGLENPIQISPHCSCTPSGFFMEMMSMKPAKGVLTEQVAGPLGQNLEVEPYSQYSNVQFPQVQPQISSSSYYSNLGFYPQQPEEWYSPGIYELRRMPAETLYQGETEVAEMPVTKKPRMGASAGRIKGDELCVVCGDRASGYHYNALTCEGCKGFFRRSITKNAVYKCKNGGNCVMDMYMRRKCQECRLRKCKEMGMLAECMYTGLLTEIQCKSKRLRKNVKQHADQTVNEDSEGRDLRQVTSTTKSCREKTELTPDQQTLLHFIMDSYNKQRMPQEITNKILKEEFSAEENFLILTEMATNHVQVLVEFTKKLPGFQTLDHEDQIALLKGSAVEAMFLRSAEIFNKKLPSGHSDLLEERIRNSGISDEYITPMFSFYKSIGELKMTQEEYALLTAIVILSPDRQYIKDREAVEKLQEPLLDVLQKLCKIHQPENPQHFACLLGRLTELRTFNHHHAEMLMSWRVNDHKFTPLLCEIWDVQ
In short: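 Screen of the Tox21 10K library in quantitative HTS format using FXR-UAS-bla HEK 293T reporter cells. Agonist chenodeoxycholic acid, 50 uM final, added with compounds; 16 h incubation at 37 °C; beta-lactamase FRET fluorescence measured.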

[15] = qHTS assay to identify small molecule agonists of the farnesoid-X-receptor (FXR) signaling pathway - cell viability counter screen (AID 743218); also: nearly all actives have a fitted effect of over 45% in size
In short: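 Viability of FXR-bla HEK 293T cells is measured by ATP-based CellTiter-Glo luminescence following 16 h compound treatment at 37 C and a prior 2 h room-temperature beta-lactamase substrate step.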

[16] = target: Bile acid receptor (Homo sapiens) (UniProt Q96RI1); test: qHTS assay to identify small molecule agonists of the farnesoid-X-receptor (FXR) signaling pathway (AID 743220; active = well fitted activation curve with a large enough effect in the signal ratio in the repeat runs, not every such curve was filed as active; the % refers to the signal ratio)
In short: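 FXR-UAS-bla HEK 293T cells carrying a UAS-driven beta-lactamase reporter were plated for 5 h at 37C/5% CO2, then exposed to DMSO-dissolved Tox21 10K compounds for 16 h at 37C. A LiveBLAzer B/G FRET substrate was loaded for 2 h at room temperature before fluorescence reading.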

[17] = qHTS assay to identify small molecule antagonists of the farnesoid-X-receptor (FXR) signaling pathway - cell viability counter screen (AID 743221; active = well fitted cell-killing curve with a large enough effect in the repeat runs, not every such curve was filed as active; also: nearly all actives have a fitted effect of over 50% in size)
In short: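 Cytotoxicity counter screen run in the FXR-bla reporter wells: HEK 293T cells exposed to compound with 50 uM (final) chenodeoxycholic acid for 16 h, 37 C, then viability measured by CellTiter-Glo luminescence after 30 min, room temperature.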

[18] = target: Vitamin D3 receptor (Homo sapiens) (UniProt P11473); test: qHTS assay to identify small molecule antagonists of the vitamin D receptor (VDR) signaling pathway (AID 743223; active = well fitted inhibition curve with a large enough effect in the signal ratio in the repeat runs, not every such curve was filed as active; the % refers to the signal ratio)
Sequence of Vitamin D3 receptor (Homo sapiens) (P11473 whole entry, looked up): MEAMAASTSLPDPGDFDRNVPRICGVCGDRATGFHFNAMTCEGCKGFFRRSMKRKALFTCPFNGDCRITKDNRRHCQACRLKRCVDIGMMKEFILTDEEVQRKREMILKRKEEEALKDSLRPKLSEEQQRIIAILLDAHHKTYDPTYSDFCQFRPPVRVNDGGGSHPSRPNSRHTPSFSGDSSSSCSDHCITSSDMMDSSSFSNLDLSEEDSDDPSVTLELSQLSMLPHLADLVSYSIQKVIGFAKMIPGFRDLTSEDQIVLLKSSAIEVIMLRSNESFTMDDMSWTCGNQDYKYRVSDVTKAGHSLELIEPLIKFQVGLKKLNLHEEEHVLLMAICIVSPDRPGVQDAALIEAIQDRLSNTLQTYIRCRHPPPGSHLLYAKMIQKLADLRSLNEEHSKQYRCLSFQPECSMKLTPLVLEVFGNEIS
In short: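 Antagonist mode: compound added to VDR-bla cells alongside agonist 1alpha,25-dihydroxyvitamin D3 (3 nM final), incubation 16 h at 37C. Read-out is LiveBLAzer FRET fluorescence, 2 h at room temperature.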

[19] = target: Peroxisome proliferator-activated receptor delta (Homo sapiens) (UniProt Q03181); test: qHTS assay to identify small molecule antagonists of the peroxisome proliferator-activated receptor delta (PPARd) signaling pathway (AID 743215; active = well fitted inhibition curve with a large enough effect in the signal ratio in the repeat runs, not every such curve was filed as active; the % refers to the signal ratio;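 also: cells stimulated with agonist L165041 at 300 nM final during compound exposure; series mostly up to about 62 µM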)
In short: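 Plated HEK293H PPARd-bla cells rested 5 h at 37 C and 5% CO2. Compound, then agonist L165041 at 300 nM final, was added; 17 h at 37 C followed. Substrate loading, 2 h room temperature, fluorescence measured.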

[20] = target: Vitamin D3 receptor (Homo sapiens) (UniProt P11473); test: qHTS assay to identify small molecule agonists of the vitamin D receptor (VDR) signaling pathway (AID 743222; calls by dose curve)
In short: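 Fluorescence from cleaved LiveBLAzer B/G FRET substrate served as readout. VDR-bla cells had been treated 16 h at 37C with test compounds in DMSO, following a 4 h settling period, and substrate was loaded for 2 h at RT.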
% is scaled to controls: 0 for no effect and ±100 for the full control effect.

CCCCC(CC)COC(=O)CCCCCCCCC(=O)OCC(CC)CCCC (centres undefined)
inactive: Potency [1] | Potency [2] | Potency [3] | Potency [4] | Potency [5] | Potency [6] | Potency [7] | Potency [8] | Potency [9] | Potency [10] | Potency [11] | Potency [12] | Potency [13] | Potency [14] | Potency [15] | Potency [16] | Potency [17] | outcome [18]

CN(C)CCN(Cc1ccccc1)c1ccccn1
inactive: Potency [1] | Potency [2] | Potency [3] | Potency [4] | Potency [5] | Potency [6] | Potency [7] | Potency [8] | Potency [9] | Potency [10] | Potency [12] | Potency [13] | Potency [19] | Potency [17] | Potency [20] | outcome [18]

CNC(=O)CN(CCN(CCN(CC(=O)[O-])CC(=O)NC)CC(=O)[O-])CC(=O)[O-].O.[Gd+3]
inactive: Potency [1] | Potency [2] | Potency [3] | Potency [4] | Potency [5] | Potency [6] | Potency [7] | Potency [8] | Potency [9] | Potency [11] | Potency [12] | Potency [13] | Potency [19] | Potency [15] | Potency [17]

COC(C)OC
inactive: Potency [1] | Potency [2] | Potency [3] | Potency [4] | Potency [5] | Potency [6] | Potency [8] | Potency [9] | Potency [10] | Potency [11] | Potency [12] | Potency [13] | Potency [19] | Potency [15] | Potency [17]

CCO[Si](CCCCl)(OCC)OCC
inactive: Potency [1] | Potency [2] | Potency [3] | Potency [4] | Potency [5] | Potency [6] | Potency [7] | Potency [8] | Potency [9] | Potency [10] | Potency [12] | Potency [13] | Potency [19] | Potency [15] | Potency [17] | outcome [18]

Cc1cccc(C)c1NC(=O)CN(CC(=O)O)CC(=O)O
inactive: Potency [1] | Potency [2] | Potency [3] | Potency [4] | Potency [5] | Potency [6] | Potency [7] | Potency [8] | Potency [9] | Potency [10] | Potency [12] | Potency [19] | Potency [14] | Potency [15] | Potency [16] | Potency [17] | Potency [20]

C/C(=C(\CCOP(=O)(O)O)SC(=O)c1ccccc1)N(C=O)Cc1cnc(C)nc1N
inactive: Potency [1] | Potency [2] | Potency [3] | Potency [4] | ratio activity, negative = inhibition [5] 3.86% [at 5.95 µM] | activity change, negative = cytotoxicity [6] 4.9% [at 5.95 µM] | activation [7] 14.1% [at 8.36 µM] | viability change, negative = cytotoxic [8] 8.52% [at 8.36 µM] | activity change, negative = cytotoxicity [9] -16.4% [at 5.95 µM] | activation [10] 1.29% [at 5.95 µM] | activity change, negative = cytotoxicity [11] 2.72% [at 5.95 µM] | activation [12] -1.46% [at 5.95 µM] | viability change, negative = cytotoxic [13] 1.06% [at 6.26 µM] | viability change, negative = cytotoxic [15] 3.54% [at 5.95 µM] | activity change, negative = cytotoxicity [17] 0.132% [at 5.95 µM] | activation [20] -0.529% [at 6.01 µM] | activity change, negative = inhibition [18] 2.53% [at 6.95 µM]

CC1CCC(=O)C1=O (centres undefined)
inactive: Potency [1] | Potency [2] | Potency [3] | Potency [4] | Potency [5] | Potency [6] | Potency [7] | Potency [8] | Potency [9] | Potency [10] | Potency [12] | Potency [13] | Potency [19] | Potency [14] | Potency [15] | Potency [16] | Potency [17] | Potency [20]

CCN(CC)CCOC(=O)C(Cc1cccc2ccccc12)CC1CCCO1 (centres undefined)
inactive: Potency [1] | Potency [2] | Potency [3] | Potency [4] | Potency [5] | Potency [6] | Potency [7] | Potency [8] | Potency [9] | Potency [10] | Potency [11] | Potency [13] | Potency [15] | Potency [17] | Potency [20] | outcome [18]

O=C(OCCc1ccccc1)c1ccccc1
inactive: Potency [1] | Potency [2] | Potency [3] | Potency [4] | Potency [5] | Potency [6] | Potency [8] | Potency [9] | Potency [10] | Potency [11] | Potency [12] | Potency [13] | Potency [19] | Potency [15] | Potency [17] | Potency [20] | outcome [18]

CCCCCCCCO[C@@H]1O[C@H](CO)[C@@H](O)[C@H](O)[C@H]1O
inactive: Potency [1] | Potency [2] | Potency [3] | Potency [4] | Potency [5] | Potency [6] | Potency [8] | Potency [9] | Potency [10] | Potency [11] | Potency [12] | Potency [13] | Potency [14] | Potency [15] | Potency [16] | Potency [17]

CC(=O)c1cccc([N+](=O)[O-])c1
inactive: Potency [1] | Potency [2] | Potency [3] | Potency [4] | Potency [5] | Potency [6] | Potency [7] | Potency [8] | Potency [9] | Potency [10] | Potency [11] | Potency [12] | Potency [13] | Potency [19] | Potency [14] | Potency [15] | Potency [16] | Potency [17] | Potency [20] | outcome [18]

CCOC(=O)Cc1cccc2ccccc12
inactive: Potency [1] | Potency [2] | Potency [3] | Potency [4] | Potency [5] | Potency [6] | Potency [7] | Potency [8] | Potency [9] | Potency [13] | Potency [15] | Potency [17] | Potency [20] | outcome [18]

COCC(C)OC(C)=O (centres undefined)
inactive: Potency [1] | Potency [2] | Potency [3] | Potency [4] | Potency [5] | Potency [6] | Potency [8] | Potency [9] | Potency [10] | Potency [11] | Potency [12] | Potency [13] | Potency [19] | Potency [14] | Potency [15] | Potency [16] | Potency [17]

CC(C)(C)Cl
inactive: Potency [1] | Potency [2] | Potency [3] | Potency [4] | Potency [5] | Potency [6] | Potency [7] | Potency [8] | Potency [9] | Potency [10] | Potency [13] | Potency [14] | Potency [15] | Potency [16] | Potency [17] | Potency [20] | outcome [18]

Reference: PubChem BioAssay (Tox21)
